Bioassay records (PubChem)
G9a block: G9a (human) methyltransferase inhibition; G9a H3K9 monomethylation, AlphaScreen, 2 h; Potency, µM (series often up to 102 µM), hits mostly inhibitors; 350,000 compounds, 8.8% hits; Q96KQ7; also: nearly all actives have a fitted effect of over 75% in size
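Using a bead-based AlphaScreen, monomethylated H3K9 product from 2 h room-temperature reactions (G9a 20 nM, peptide 500 nM, SAM 20 uM) was detected with 0.5 ug/mL rabbit anti-H3K9me1 antibody.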
HP1b binding inh: HP1-beta chromodomain-methylated histone interaction inhibition. AlphaScreen HP1-beta / biotin-H3K9me3 peptide binding. P83916. Potency, µM (top dose mostly 114 µM), most hits filed as inhibitors. 390,000 compounds, 0.56% hits; also: nearly all actives have a fitted effect of over 70% in size
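AlphaScreen: HP1-beta (50 nM) preformed 30 min with biotin-H3(1-18)K9me3 peptide (50 nM) in PBS pH 7.4, 0.01% Tween-20. Compound added for 30 min at RT, then streptavidin donor/nickel chelate acceptor beads (10 ug/mL) for 30 min.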
BAZ2B inh: inhibitors of human BAZ2B bromodomain. AlphaScreen BAZ2B-H3K14Ac peptide displacement. Potency, µM (series often up to 114 µM), hits mostly inhibitors. 360,000 compounds, 4.4% hits. AID 504333; also: nearly all actives have a fitted effect of over 60% in size
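Inhibition is scored as reduced AlphaScreen emission. The BAZ2B/b-H3(5-23)K14Ac complex (50 nM each) in PBS pH 7.4, 0.01% Tween-20 meets compound (up to 110 uM) for 30 min at RT before bead addition.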
JMJD2A Tudor: inhibitors of human JMJD2A Tudor domain; O75164; AlphaScreen JMJD2A-Tudor / H3K4me3 peptide binding; Potency, µM (top dose mostly 114 µM), most hits filed as inhibitors; 390,000 compounds, 4.4% hits; AID 504339; also: nearly all actives have a fitted effect of over 50% in size
Target sequence (O75164 whole entry, looked up, the tested form may be a part): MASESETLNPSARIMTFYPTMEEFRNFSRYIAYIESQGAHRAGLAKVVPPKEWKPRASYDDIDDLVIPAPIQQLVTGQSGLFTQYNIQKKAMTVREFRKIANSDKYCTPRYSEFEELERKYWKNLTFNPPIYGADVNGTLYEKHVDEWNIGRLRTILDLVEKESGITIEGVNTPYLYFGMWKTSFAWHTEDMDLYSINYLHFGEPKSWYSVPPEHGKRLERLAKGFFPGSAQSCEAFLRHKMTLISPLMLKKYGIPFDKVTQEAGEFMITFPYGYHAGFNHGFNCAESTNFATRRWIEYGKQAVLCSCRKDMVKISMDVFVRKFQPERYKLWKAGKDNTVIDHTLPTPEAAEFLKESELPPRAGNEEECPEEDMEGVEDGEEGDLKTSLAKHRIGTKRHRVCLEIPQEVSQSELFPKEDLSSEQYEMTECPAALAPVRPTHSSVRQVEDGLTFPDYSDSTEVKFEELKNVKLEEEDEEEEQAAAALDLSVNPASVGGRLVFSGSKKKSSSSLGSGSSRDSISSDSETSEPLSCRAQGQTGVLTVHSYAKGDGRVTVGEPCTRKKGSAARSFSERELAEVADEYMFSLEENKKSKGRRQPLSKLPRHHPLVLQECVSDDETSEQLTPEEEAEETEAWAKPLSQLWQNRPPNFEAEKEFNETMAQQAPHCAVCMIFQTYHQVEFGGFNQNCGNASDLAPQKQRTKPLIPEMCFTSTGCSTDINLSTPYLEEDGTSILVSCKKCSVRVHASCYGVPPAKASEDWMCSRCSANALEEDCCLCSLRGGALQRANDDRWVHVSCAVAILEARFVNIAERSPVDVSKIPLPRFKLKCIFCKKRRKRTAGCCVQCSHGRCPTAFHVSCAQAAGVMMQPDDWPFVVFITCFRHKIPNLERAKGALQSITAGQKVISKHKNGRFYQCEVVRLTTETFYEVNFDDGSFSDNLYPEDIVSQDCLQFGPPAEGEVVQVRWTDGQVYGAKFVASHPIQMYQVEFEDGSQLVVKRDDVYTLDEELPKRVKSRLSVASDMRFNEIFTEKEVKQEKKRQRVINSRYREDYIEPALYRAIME
GLS inh: glutaminase GLS (human) inhibition; O94925; GLS enzymatic activity, qHTS titration; Potency, µM (top dose mostly 45.5 µM), most hits filed as inhibitors; 410,000 compounds, 0.21% hits; AID 624170
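Compounds were pin-transferred onto hKGA, after which L-glutamine (1 mM solution) and a detection mix of glutamate oxidase, HRP and Amplex Red were added. Initial and 30 min RT fluorescence reads were collected.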
Numbers stand for hits; – = inactive; ? = inconclusive; · = not tested or not shown; [ ] = dose if it differs, or a comment. Hits are enriched below; roughly 10% of the tested compounds scored in any of these assays. Calls follow the shape of the dose curve; as a rule, active = well fitted curve in the direction sought with a large enough effect; inconclusive = small, poorly fitted or top-dose-only effect, or another doubt; inactive = no such curve, though single readings can be large; an effect the other way counts as inactive or inconclusive.

SMILES | G9a block | HP1b binding inh | BAZ2B inh | JMJD2A Tudor | GLS inh
COc1cc(CNc2ncnc3c2ncn3[C@H]2CN(Cc3ccc(-c4ccccc4)cc3)C[C@@H](CO)O2)cc(OC)c1OC | · | · | · | · | –
Cc1ccccc1C(=O)Nc1ccccc1N1CCN(C(=O)c2ccccc2)CC1 | – | – | – | – | –
COc1ccc(C2C3=C(NCCN=C3c3ccccc3)C(=O)N2c2ccccc2)c(OC)c1 (stereo not given) | – | – | · | – | –
Cc1cccc(NC(=O)Nc2cccc(C#N)c2)n1 | – | – | – | – | –
O=C(O)CN1C(=O)/C(=C\c2ccccc2OCc2ccc(F)cc2)SC1=S | 50.1µM | – | – | ? | –
COc1ccc(C2/C=C\CNCC(=O)N2Cc2ccc(F)cc2)cc1 (stereo not given) | – | – | – | – | –
O=S(=O)(Nc1ccncc1)c1ccc(Cl)cc1 | – | – | – | – | –
O=c1[nH]cnc2c1N1CCC2CC1 | 45µM | – | ? | 28µM | –
COc1ccc(NC(=O)CN2C(=O)NC3(CCCCC3C)C2=O)cc1OC (stereo not given) | –[12.7 µM] | – | – | – | –
CC(C)CC(c1nnnn1C1CCCCC1)N1CCN(C(=O)c2ccco2)CC1 (stereo not given) | ? | – | – | – | –
Cc1ccc(C(=O)N2CCN(CCc3ccncc3)CC2)cc1 | – | – | – | – | –
CCCCC1(C)OC(=O)C(=Cc2c[nH]c3ccccc23)C(=O)O1 (stereo not given) | – | – | – | – | –
O=C(c1ccc(Cl)c(S(=O)(=O)N2CCOCC2)c1)N(Cc1nnc(-c2ccccc2Cl)o1)C1CC1 | – | – | – | – | –
Cc1cc(C)cc(-n2ccnc2SCC(=O)Nc2ccc(C)cc2C)c1 | 11µM | – | 32µM | 40µM | –
CCc1cc(=O)oc2c(C)c(OC(C)C(=O)NCC3CCC(C(=O)O)CC3)ccc12 (stereo not given) | – | – | – | – | –
CC1(C)C=Cc2c(ccc3c2OC[C@H](c2ccc(O)cc2O)C3)O1 | –[2.33 µM] | – | 50µM | 50µM | –
N/C(=N\NC(=O)Nc1ccc(Cl)cc1)c1ccccn1 | – | – | 16µM | 45µM | ?
COc1ccc(-c2nc3ccccc3c(=O)o2)cc1OC | ? | – | ? | – | –
CCOc1cc(/C=C(/C#N)c2nc3ccccc3[nH]2)ccc1OCc1ccc(C(=O)O)o1 | 71µM | – | ? | – | ?
Cc1ccc(NC(=O)CN(C)CC(=O)Nc2ccc(F)c(Cl)c2)cc1 | 32µM | ? | 50µM | 14µM | –
C=CCn1c(C)cc(C(=O)COc2ncnc3sccc23)c1C | ? | – | – | – | –
CC1CCCC(C)N1C(=O)COC(=O)c1cc([N+](=O)[O-])ccc1N1CCOCC1 (stereo not given) | ? | – | – | – | –
COc1ccc(NC(=O)CCSCCC(=O)Nc2ccc(OC)cc2OC)c(OC)c1 | – | – | – | – | –
COc1ccc(/C=N/NC(=O)C(=O)N2CCCCCC2)cc1 | – | – | – | – | –
CCCc1cnc(N2CCN(C(=S)NC)CC2)nc1 | – | – | – | – | –
SMILES | G9a block | HP1b binding inh | BAZ2B inh | JMJD2A Tudor | GLS inh
O=C(N/N=C/c1cccnc1)c1ccc(NC(=O)c2ccc(Cl)cc2)cc1 | 45µM | – | – | – | –
S=c1[nH]nc(COc2ccccc2)n1/N=C/c1ccccc1Br | 8.91µM | – | – | – | –
Cc1nc2c(cc(Oc3ccc(S(=O)(=O)N4CCOCC4)cn3)c3ccsc32)s1 | 70.8µM | – | – | – | –
CN(Cc1ccccc1)c1nnc(N)s1 | ? | – | – | – | –
CCOC(=O)c1cc2c(ccn2C)n1CC(=O)N(Cc1ccccc1)c1ccccc1 | 28µM | – | 32µM | 25µM | –
Cc1noc(NS(=O)(=O)c2ccc(NC(=O)c3cc(-c4ccccc4Cl)nc4ccccc34)cc2)c1C | ? | – | ? | – | –
Cc1ccc(C(=O)Sc2cccccc2=O)cc1 | 10µM | ? | 39.8µM | – | –
C[C@@H](C(=O)NC1CCCC1)N1C(=O)N2CCc3c([nH]c4ccccc34)[C@@]2(C)C1=O | –[12.7 µM] | – | – | – | –
N#CC1=C(N)C(C#N)(C#N)C(c2cccnc2)C2CCCC=C12 (stereo not given) | 45µM | · | – | · | ·
N/C(=N\OC(=O)COc1ccccc1)c1ccccn1 | 11µM | – | – | – | –
CC(=O)c1cccc(NC(=O)CSc2ccc(-c3ccco3)nn2)c1 | 31.6µM | – | – | ? | –
CN(C(=O)c1cccs1)c1ccccc1C(=O)O | –[12.7 µM] | – | ? | – | –
